# Compound activity as filed in PubChem BioAssay.
# S16 F2sN tox – toxic to S16 Pmp22-F2sN Schwann cells; S16 Pmp22-F2sN Schwann cells viability, CellTiter-Glo, 24 h; Potency, µM (titrated, usually from 57.5 µM), for inactives: at the highest dose activity change, negative = cytotoxicity, usual class: cytotoxic; 43,000 compounds, 0.48% hits; AID 1508642; note: potency is the fitted concentration of half-maximal effect; % is set by controls: 0 for no effect and ±100 for the full control effect; nearly all actives have a fitted effect of over 65% in size
#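 Rat S16 Schwann reporter line, 24 h treatment with library compounds delivered at 23 nL per well. Cell viability by CellTiter-Glo luminescence.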
# PMP22 txn – modulates PMP22 transcription in S16 Schwann cells; Potency, µM (highest dose often 57.5 µM), without a hit: top-dose activity change, negative = inhibition, most hits filed as inhibitors; S16 Pmp22-F2sN Schwann cells (luciferase reporters placed in the Pmp22 gene), FLuc/NLuc coincidence luminescence, 24 h; 43,000 compounds, 2% hits; AID 1508649; active = clear falling dose curves in both reporters; inconclusive = both reporters move, but less clearly or upward; inactive = either reporter flat; the % is the NLuc reporter signal; note: potency is the fitted concentration of half-maximal effect; % is set by controls: 0 for no effect and ±100 for the full control effect
#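 Rat S16 Pmp22-F2sN cells, 500-1,000/well in phenol red-free DMEM + 10% FBS, compound-treated 24 h (37C, 5% CO2). Luminescence: FLuc read, Stop&Glo added, NLuc read.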
# p53null 32C kill – kills p53 null cells at the permissive temperature; H1299-neo p53 null cells, ATP luminescence, 24 h, 32C; Potency, µM (series often up to 46.1 µM), inactives show top-dose activity change, negative = cytotoxicity, usual class: cytotoxic; 55,000 compounds, 0.62% hits;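 note: potency is the fitted concentration of half-maximal effect; 0% = DMSO only and -100% = full killing by 100 µM tamoxifen; nearly all actives have a fitted effect of over 55% in size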
#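 AC50 values derive from Hill modelling of qHTS concentration-response data (up to 46 uM) in H1299-neo cells. Cells were treated 24 h at 32C following overnight attachment at 37C; viability was read as cellular ATP.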
# mTORC1 inh – inhibitors of mTORC1 signaling in Tsc2-/- p53-/- MEF cells; Tsc2-/- p53-/- MEF, phospho-rpS6 immunofluorescence/PI, 24 h; Potency, µM (series often up to 38.3 µM), without a hit: at the highest dose activity change, negative = inhibition, usual class: inhibitors; 44,000 compounds, 0.78% hits;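 note: potency is the fitted concentration of half-maximal effect; plate controls were DMSO for no effect and rapamycin for full effect; nearly all actives have a fitted effect of over 50% in size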
#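 Plate MEFs (Tsc2-/-, p53-/-, empty vector) in DMEM/10% FBS; after 24 h add compound, incubate 24 h at 37 degree Celsius; fix in PFA/TX-100, block, stain phospho-rpS6 and 10 uM PI; scan at 488 nm; report % positive cells.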
# p53null 39C kill – selectivity test: cytotoxicity in p53 null cells, nonpermissive temperature | H1299 p53-null (neo) cells, 39C, ATPlite viability, 24 h | Potency, µM (titrated, usually from 46.1 µM), for the others: at the highest dose activity, negative = cell killing, most hits filed as cytotoxic | 55,000 compounds, 0.97% hits | AID 904;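 note: potency is the fitted concentration of half-maximal effect; 0% = DMSO only and -100% = full killing by 100 µM tamoxifen; nearly all actives have a fitted effect of over 50% in size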
#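 Temperature-shift cytotoxicity format: compound titrations on p53-null or A138V-expressing H1299 cells held 24 hr at 39C, cell ATP then measured, AC50 from Hill model.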
# OvCa metastasis – inhibitors of ovarian cancer cell adhesion and invasion in omental model; SKOV3ip1-GFP adhesion/invasion on 3D omental model, fluorescence; 46,000 compounds, 0.1% hits; Potency, µM (doses to about 45.8 µM), for the others: at the top dose activity change, negative = inhibition, hits mostly inhibitors;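 note: potency is the fitted concentration of half-maximal effect; plate controls were DMSO wells for no effect and tomatine positive control wells for full effect; nearly all actives have a fitted effect of over 65% in size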
#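 qHTS, 4-pt dose (0.36-46 umol/L); SKOV3ip1-GFP, 1,200 cells/well, no FBS; primary omental fibroblast/mesothelial co-culture 48 h pre-grown; 2 h RT + 16 h 37 C; PBS wash, 4% PFA; GFP count 488/509 nm.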
# NLuc sat counter – inhibits NanoLuc at saturating substrate, PMP22 counter-screen. AID 1508638. shares compounds with PMP22 txn. Potency, µM (top dose mostly 57.5 µM), for inactives: at the highest dose activity change, negative = inhibition, usual class: inhibitors. Secreted NLuc enzyme (filtered S16 cell medium), Nano-Glo luminescence. 690 compounds, 4% hits; note: potency is the fitted concentration of half-maximal effect; % is set by controls: 0 for no effect and ±100 for the full control effect
# NLuc Km ctr – inhibits NanoLuc under Km conditions, PMP22 counter-screen | shares compounds with PMP22 txn | secreted NLuc enzyme, coelenterazine luminescence, Km conditions | Potency, µM (titrated, usually from 57.5 µM), for inactives: at the top dose activity change, negative = inhibition, hits mostly inhibitors | 690 compounds, 5% hits | AID 1508639; note: potency is the fitted concentration of half-maximal effect; % is set by controls: 0 for no effect and ±100 for the full control effect
# FLuc ctr PMP22 – firefly luciferase enzyme inhibition artifact for PMP22 screen. shares compounds with PMP22 txn. purified P. pyralis FLuc, luminescence, 10 min. Potency, µM (top dose mostly 57.5 µM), without a hit: top-dose activity, negative = inhibition, usual class: inhibitors. 690 tested, under 10 active. AID 1508640; note: % of control where 0% means no effect
# Target sequence (P08659 whole entry, looked up): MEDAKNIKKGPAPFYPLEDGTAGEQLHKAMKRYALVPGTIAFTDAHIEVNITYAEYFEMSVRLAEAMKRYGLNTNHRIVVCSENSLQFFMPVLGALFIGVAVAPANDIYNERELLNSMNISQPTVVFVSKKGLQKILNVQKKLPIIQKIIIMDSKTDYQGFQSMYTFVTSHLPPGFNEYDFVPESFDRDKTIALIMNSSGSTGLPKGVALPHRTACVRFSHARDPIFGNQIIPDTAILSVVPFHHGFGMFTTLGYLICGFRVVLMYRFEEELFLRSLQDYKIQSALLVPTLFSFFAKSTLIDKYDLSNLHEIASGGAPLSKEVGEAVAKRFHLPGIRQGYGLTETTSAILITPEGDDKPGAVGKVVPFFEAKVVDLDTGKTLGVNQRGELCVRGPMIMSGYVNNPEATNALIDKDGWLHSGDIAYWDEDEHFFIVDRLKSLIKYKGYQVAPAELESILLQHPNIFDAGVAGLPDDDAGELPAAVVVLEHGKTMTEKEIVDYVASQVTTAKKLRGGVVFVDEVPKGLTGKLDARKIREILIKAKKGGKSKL
# S16 F2sN tox cnf – S16 Schwann cell cytotoxicity, confirmatory | 690 compounds, 7% hits | shares compounds with PMP22 txn | Potency, µM (titrated, usually from 57.5 µM), inactives show at the highest dose activity change, negative = viability loss, most hits filed as cytotoxic | S16 Schwann cells viability, CellTiter-Glo ATP luminescence, 24 h | AID 1508641; note: potency is the fitted concentration of half-maximal effect; % is set by controls: 0 for no effect and ±100 for the full control effect
# PMP22 txn cnf – confirmation of modulators of PMP22 gene transcription in S16 cells; shares compounds with PMP22 txn; S16 Schwann cells Pmp22-F2sN, dual luciferase, 24 h; Potency, µM (highest dose often 57.5 µM), without a hit: at the top dose activity change, negative = inhibition, actives largely listed as inhibitors; 690 compounds, 22% hits; AID 1508646; active = clear falling dose curves in both reporters; inconclusive = both reporters move, but less clearly or upward; inactive = either reporter flat; the % is the FLuc reporter signal; note: potency is the fitted concentration of half-maximal effect
# PMP22 HiBiT cnf – rat PMP22 protein level modulation, confirmatory; shares compounds with PMP22 txn; S16 Schwann cells Pmp22-HiBiT, luminescence, 48 h; Potency, µM (doses to about 27.9 µM), without a hit: at the top dose activity change, negative = inhibition, usual class: inhibitors; 95 tested, under 10 active; AID 1508647
# Target sequence (P25094 whole entry, looked up): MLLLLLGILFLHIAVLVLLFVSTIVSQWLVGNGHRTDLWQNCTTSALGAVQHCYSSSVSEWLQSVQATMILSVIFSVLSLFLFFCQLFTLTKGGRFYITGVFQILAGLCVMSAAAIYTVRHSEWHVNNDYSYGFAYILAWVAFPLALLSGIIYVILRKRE
# Starred values were filed as active, the others as inactive; i = inactive; ? = inconclusive; / = not tested or not shown. Only some compounds are listed: those with a hit (about 3% of all), similar ones and a draw of the others. Unless noted, calls come from the whole dose curve; as a rule, active = well fitted curve in the direction sought with a large enough effect; inconclusive = small, poorly fitted or top-dose-only effect, or another doubt; inactive = no such curve, though single readings can be large; an effect the other way counts as inactive or inconclusive.
SMILES,S16 F2sN tox,PMP22 txn,p53null 32C kill,mTORC1 inh,p53null 39C kill,OvCa metastasis,others
CO[C@H]1CCC(O[C@H]2C[C@H]([C@]3(C)CC[C@]4(C[C@H](O)[C@@H](C)[C@@H]([C@@H](C)C=C(C)C(=O)[C@H](C)C[C@H](C)C(=O)O)O4)O3)O[C@]3(O[C@@H]([C@H]4O[C@@](O)(CO)[C@H](C)C[C@H]4C)C[C@H]3C)[C@H]2C)O[C@H]1C (stereo partly drawn),/,/,/,/,/,-19%,
COc1cccc(-n2c(SCC(=O)c3ccc(Cl)cc3)nc3c([nH]c4ccccc43)c2=O)c1,?,10µM*,?,-5%,18%,4%,NLuc sat counter=1%;NLuc Km ctr=4%;FLuc ctr PMP22=-6%;S16 F2sN tox cnf=?;PMP22 txn cnf=11µM*;PMP22 HiBiT cnf=-16%
CCc1c(C(=O)C(N)=O)c2c(OCC(=O)O)cccc2n1Cc1ccccc1,/,/,/,/,/,9%,
Cc1ccc(NC(=O)CSc2nc(-c3ccco3)cc(C(F)(F)F)n2)c(C)c1,?,?,23%,0.83µM*,?,?,
Cc1nn2c(=O)cc(COC(=O)c3ccccc3NC(=O)c3cccs3)nc2s1,-8%,7.1µM*,-2%,0%,?,11%,NLuc sat counter=-4%;NLuc Km ctr=2%;FLuc ctr PMP22=-3%;S16 F2sN tox cnf=9%;PMP22 txn cnf=32%
CCOC(=O)c1c(C(C#N)=CN)c2ccc(Cl)c(Cl)c2n1C,/,/,/,/,/,-22%,
Cc1ccc(S(=O)(=O)c2nnn3c2nc(N2CCC(C(N)=O)CC2)c2cc(Cl)ccc23)cc1C,?,16µM*,11%,1%,?,-21%,
Cc1oc(-c2ccccc2Cl)nc1CN1C(=O)CN=C(c2ccccc2)c2cc(Cl)ccc21,?,?,11%,-8%,-9%,1%,
CC(C)N[C@@H]1CCn2c(=O)[nH]c3cccc(c32)[C@@H]1O,/,/,/,/,/,5%,
C=C[C@@H]1CN2CCC1C[C@@H]2[C@@H](O)c1ccnc2ccccc12 (stereo partly drawn),/,/,/,/,/,-15%,
Cc1ccccc1Cn1cccc(C(=O)Nc2nc3ccccc3s2)c1=O,0%,-13%,10µM*,0%,14%,i,
C[C@@H]1[C@@H](CC(C[C@H]2O[C@@H]3O[C@]4(C)CC[C@@H]5[C@H](C)CC[C@@H]([C@H]2C)[C@@]35OO4)C[S+](=O)([O-])c2ccc(COC(=O)N(C)C)cc2)O[C@@H]2O[C@]3(C)CC[C@H]4[C@H](C)CC[C@@H]1[C@@]24OO3 (stereo partly drawn),/,/,/,/,/,-5%,
O=C(c1ccccc1)c1ccc2nc(N3CCN(c4ccc(F)cc4)CC3)c3nncn3c2c1,16%,?,5%,4.1µM*,-20%,7%,
Cc1nc2c(=O)n(C)c(=O)nc-2n(C)n1,/,/,1.3µM*,/,3.2µM*,/,
O=C(Nc1ccc(Cl)c(C(F)(F)F)c1)c1ccc2c(c1)CCN2S(=O)(=O)c1ccccc1,22µM*,?,16%,8.3µM*,-2%,i,
C[C@](O)(COc1ccc(C#N)cc1)C(=O)Nc1ccc(C#N)c(C(F)(F)F)c1,/,/,/,/,/,-8%,
COc1ccc(CNC(=O)Cn2c(SCC(=O)Nc3ccc(C)c(C)c3)nc3ccccc32)cc1,-29%,?,?,16µM*,?,?,
COc1ccc2nc(NC(=O)c3nc(S(=O)(=O)Cc4cccc(C)c4)ncc3Cl)sc2c1,10µM*,6.2µM*,-27%,6.6µM*,?,?,
O=C(Nc1nc2ccccc2s1)c1cccn(Cc2ccccc2)c1=O,14%,-17%,?,-2%,8%,i,
Cc1ccc(CNC(=O)c2ccc(Nc3nc4ccccc4n4nnnc34)cc2)cc1,?,8µM*,3%,?,-7%,1%,NLuc sat counter=-5%;NLuc Km ctr=-1%;FLuc ctr PMP22=-15%;S16 F2sN tox cnf=?;PMP22 txn cnf=9.9µM*;PMP22 HiBiT cnf=?
COc1ccc(N2CCN(C(=O)C3CCCN(S(=O)(=O)c4ccc5c(c4)CCCN5C(C)=O)C3)CC2)cc1 (stereo not drawn),?,14µM*,2%,7.4µM*,-11%,i,
C=C[C@@H]1CN2CCC1C[C@H]2[C@H](O)c1ccnc2ccccc12 (stereo partly drawn),/,/,/,/,/,8%,
COc1ccc2c(c[n+](C)c3c4cc5c(cc4ccc23)OCO5)c1OC,/,/,/,/,/,23µM*,
O=C(OCc1cc(=O)n2nc(C3CC3)sc2n1)c1ccc(NC(=O)c2ccccc2Cl)cc1,6%,?,?,5%,-10%,-3%,
CCOc1ccc2nc(NC(=O)c3cccn(Cc4ccc(C)cc4)c3=O)sc2c1,11%,-23%,-4%,-5%,26%,-1%,
CCn1nc(-c2ccccc2)nc2c(=O)n(C)c(=O)nc1-2,/,/,3.5µM*,/,18%,/,
